Experimental data published in PMC6792352, “Limited Chemical Structural Diversity Found to Modulate Thyroid Hormone Receptor in the Tox21 Chemical Library” (Environmental Health Perspectives, 2019).
Counter-ions that a name gives are not always drawn.

The molecules below were run on thyroid hormone receptor (endogenous TRα and TRβ). Settings: read-out: Average AC50 (uM) GH3-TRE-Antag, antagonist mode, 1 nM T3, no GH3 cytotoxicity hit.
Set-up: species or system GH3-TRE-Luc (rat pituitary); GH3-TRE-Luc luciferase reporter, antagonist mode against 1 nM T3, loss of signal, qHTS

Question: Which AC50 does the source give for `CCCC(=O)OC[C@@H](OC(=O)CCC)[C@@H](OC(=O)CCC)[C@H](Cn1c2nc(=O)[nH]c(=O)c-2nc2cc(C)c(C)cc21)OC(=O)CCC` [Riboflavin tetrabutyrate] here?
Answer: The AC50 was 42 µM.

Question: With `CCCN(CC)CC1COC2(CCC(C(C)(C)C)CC2)O1` (stereo not drawn) [Spiroxamine] as the molecule, how does the AC50 read?
Answer: Its AC50 is 66.6 µM.

Question: Which AC50 does the source give for `Nc1c2ccccc2nc2ccccc12` [9-Aminoacridine, monohydrochloride, monohydrate] here?
Answer: Its AC50 is 3.62 µM.

Same assay, conditions: read-out: Average AC50 (uM) GH3-TRE-Antag, antagonist mode, 1 nM T3, no GH3 cytotoxicity hit, Average AC50 (uM) GH3-TRE-Antag, 24 h

Question: Which AC50 does the source give for `CC(C)n1c(/C=C/[C@H](O)C[C@H](O)CC(=O)O)c(-c2ccc(F)cc2)c2ccccc21` [Fluvastatin sodium] here?
Answer: The AC50 was 39.3 µM.

Question: Which AC50 does the source give for `CCCCCC[n+]1ccccc1` [1-Hexylpyridinium trifluoromethanesulfonate] here?
Answer: The AC50 was 45.4 µM.

Question: How did the AC50 turn out when `Nc1c2c(nc3ccccc13)CCCC2` [Tacrine] was run?
Answer: Its AC50 is 41.7 µM.
